Our source for the outcome and AC50 values is PubChem BioAssay (EPA / NIEHS).

Each structure is given as a SMILES string. Activity calls are given as the source filed them. Rule for the calls: active = hit-call score of the fitted dose curve at least 0.9, where 1 is the maximum; inactive = score below 0.9.

The term AC50 denotes the concentration giving half of the maximal activity seen.

Sequence of Aryl hydrocarbon receptor (Homo sapiens) (P35869 whole entry, looked up): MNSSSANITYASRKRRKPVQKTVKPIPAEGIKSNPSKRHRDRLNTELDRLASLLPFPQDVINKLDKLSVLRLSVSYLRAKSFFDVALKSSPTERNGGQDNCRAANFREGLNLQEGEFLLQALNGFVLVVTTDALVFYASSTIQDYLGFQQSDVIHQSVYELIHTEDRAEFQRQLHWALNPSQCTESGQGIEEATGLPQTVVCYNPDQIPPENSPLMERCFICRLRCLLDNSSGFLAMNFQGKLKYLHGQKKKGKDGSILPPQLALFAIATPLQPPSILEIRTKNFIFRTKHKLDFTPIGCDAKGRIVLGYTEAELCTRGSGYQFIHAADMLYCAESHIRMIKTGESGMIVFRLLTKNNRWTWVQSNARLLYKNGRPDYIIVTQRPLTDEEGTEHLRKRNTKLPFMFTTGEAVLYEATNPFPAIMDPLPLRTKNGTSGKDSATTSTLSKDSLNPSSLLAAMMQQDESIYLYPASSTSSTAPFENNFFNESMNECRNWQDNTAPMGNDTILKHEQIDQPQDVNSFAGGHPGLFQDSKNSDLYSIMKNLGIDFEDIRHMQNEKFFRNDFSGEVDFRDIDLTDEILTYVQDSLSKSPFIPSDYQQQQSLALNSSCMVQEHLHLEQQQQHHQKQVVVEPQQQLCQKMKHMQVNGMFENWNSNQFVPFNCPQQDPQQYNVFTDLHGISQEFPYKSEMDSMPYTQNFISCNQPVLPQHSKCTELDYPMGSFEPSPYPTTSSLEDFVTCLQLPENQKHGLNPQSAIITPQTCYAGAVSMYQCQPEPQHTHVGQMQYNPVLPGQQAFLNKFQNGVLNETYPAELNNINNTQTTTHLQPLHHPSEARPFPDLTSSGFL

Test system in the first test: not listed separately
As to the kind of experiment: ATG_DR4_LXR_CIS: Attagene CIS-FACTORIAL HepG2 Assay for human Liver X Receptor (LXR), DR4 submotif (AID 2282929). Particulars: HepG2 Attagene DR4 cis-reporter, mRNA transcription; actives raise or lower the signal. The procedure, abridged:
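Transiently transfected HepG2 liver cells; cis-regulated reporters; 24 h dosing. RT-PCR plus CE read-out of reporter mRNA. DMSO baseline, bidirectional curve fitting.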
As to `Cc1cc(Cc2ccc(N)c(C)c2)ccc1N`, the result was inactive.
As to `O=C1OC(c2ccc(O)cc2)(c2ccc(O)cc2)c2ccccc21`, the AC50 was 54.9 µM (active).
In the case of `CC(C)(C)c1ccccc1`, the compound was classed as inactive.
On the same count and under the same terms, next, `CCCCCCCCCCCCCCCCO`: “inactive”; `COC(=O)CCC(=O)OC`: “inactive”; `CC(=O)CC(c1ccccc1)c1c(O)c2ccccc2oc1=O` (centres undefined): “inactive”.
Take `CC(C)c1cccc(C(C)C)c1`: the result was inactive.
For the compound `CC(C)(O)c1ccc(CNC(=O)c2cccnc2Oc2ccc(F)cc2)cc1`, the AC50 was 0.184 µM (active).
Turning to `NCCOCCOCCN`, the compound was classed as inactive.
On the same count and under the same terms, next, `C/C=C/c1ccc(OC)cc1`: “inactive”; `Oc1ccccc1O`: “inactive”; `CCc1cc(C2=C(C(=O)O)N(c3ccccc3C(F)(F)F)S(=O)(=O)c3ccccc32)cc2c1OCO2`: “inactive”.
Consider `CCCCCCCC(=O)OC`, for which the result was inactive.
On the same count and under the same terms, next, `O=C(NS(=O)(=O)/C=C/c1cccs1)c1ccc(F)cc1Br`: “inactive”; `CCCCC(CC)COC(=O)CCCCCCCC(=O)OCC(CC)CCCC` (centres undefined): “inactive”; `S=c1[nH]c2ccccc2s1`: “inactive”.
`CC(C)c1cccc(C(C)C)c1NC(=O)NS(=O)(=O)c1cc(C(C)(C)O)co1`: the compound was called inactive.
For the compound `NC(=Nc1ccccc1)Nc1ccccc1`, the AC50 was 61.8 µM (active).
For the compound `CC(=O)[C@@]1(O)CC[C@H]2[C@@H]3CCC4=CC(=O)CC[C@]4(C)[C@H]3CC[C@@]21C`, the result was inactive.
The same measure, in the same setting: the same measure for `Oc1ccc(O)cc1`: “inactive”.
For `O=Cc1ccccc1C=O`, the result was inactive.
Consider `COC(=O)CCCC(=O)OC`, for which the call was inactive.
On the same count and under the same terms, next, `O=C(O)CN(CC(=O)O)CC(=O)O`: “inactive”; `C=CCc1ccc(OC)c(OC)c1`: “inactive”; `O=[Si]=O`: “inactive”.
Same read-out and setting: next, `Cc1cn([C@H]2C=C[C@@H](CO)O2)c(=O)[nH]c1=O`: “inactive”; `CCCCc1nc2cccnc2n1Cc1ccc(-c2ccccc2-c2nnn[nH]2)cc1`: “inactive”.
On the same count and under the same terms, next, `O=C1O[C@H]([C@H](O)CO)C(O)=C1O`: “inactive”.

The target of a further test is Aryl hydrocarbon receptor (Homo sapiens) (UniProt P35869). The test can be described thus: ATG_Ahr_CIS: Attagene CIS-FACTORIAL HepG2 Assay for human Aryl Hydrocarbon Receptor (Ahr) (AID 2282930). Particulars: HepG2 AhR cis-factorial reporter transcription; actives raise or lower the signal. An outline of the steps:
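Transient MRTU transfection of HepG2 → 24 h compound exposure → total RNA, oligo(dT) RT → PCR, 6-FAM extension, HpaI cut → CE fluorescence. DMSO = baseline; bidirectional curve fit.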
`CCCCCCCCCCCCCCCCO`: the outcome was inactive.
`CC(C)c1cccc(C(C)C)c1`: the outcome was inactive.
Take `NCCOCCOCCN`: the result was inactive.
Take `C/C=C/c1ccc(OC)cc1`: the compound was classed as inactive.
Same read-out and setting: the same measure for `CCCCCCCC(=O)OC`: “inactive”.
In the case of `O=C(NS(=O)(=O)/C=C/c1cccs1)c1ccc(F)cc1Br`, the call was inactive.
Take `O=C(O)c1cccnc1`: the result was inactive.
For `NC(=Nc1ccccc1)Nc1ccccc1`, the AC50 is 13.1 µM (active).
Turning to `O=Cc1ccccc1C=O`, the compound was called inactive.
On the same count and under the same terms, the same measure for `C=CCc1ccc(OC)c(OC)c1`: “inactive”; for `Cc1cn([C@H]2C=C[C@@H](CO)O2)c(=O)[nH]c1=O`: “inactive”.
On the same count and under the same terms, next, `CCCCc1nc2cccnc2n1Cc1ccc(-c2ccccc2-c2nnn[nH]2)cc1`: “inactive”; `O=C1O[C@H]([C@H](O)CO)C(O)=C1O`: “inactive”.

Test system in the next test: not listed separately
The test can be described thus: ATG_AP_1_CIS: Attagene CIS-FACTORIAL HepG2 Assay for human Activator Protein 1 (AP-1) (AID 2282931). The conditions noted are these: HepG2 Attagene cis-factorial AP-1 reporter mRNA; actives raise or lower the signal. The procedure, abridged: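 We transfected HepG2 cells transiently with a set of cis-regulated reporter transcription units, dosed them for 24 h, and quantified reporter mRNA via RT-PCR and capillary electrophoresis, scoring gain or loss of signal relative to DMSO.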
Consider `Cc1cc(Cc2ccc(N)c(C)c2)ccc1N`, for which the outcome was inactive.
In the case of `O=C1OC(c2ccc(O)cc2)(c2ccc(O)cc2)c2ccccc21`, the concentration at half-maximal activity (AC50) was 169 µM (active).
Regarding `CC(C)(C)c1ccccc1`, the outcome was inactive.
Consider `CCCCCCCCCCCCCCCCO`, for which the compound was classed as inactive.
Same read-out and setting: next, `COC(=O)CCC(=O)OC`: “inactive”.
The same measure, in the same setting: the same measure for `CC(=O)CC(c1ccccc1)c1c(O)c2ccccc2oc1=O` (centres undefined): “inactive”; for `CC(C)c1cccc(C(C)C)c1`: “inactive”.
Take `CC(C)(O)c1ccc(CNC(=O)c2cccnc2Oc2ccc(F)cc2)cc1`: the compound was classed as inactive.
On the same count and under the same terms, next, `NCCOCCOCCN`: “inactive”; `C/C=C/c1ccc(OC)cc1`: “inactive”.
On to `Oc1ccccc1O`, for which the AC50 is 13.3 µM (active).
The same measure, in the same setting: next, `CCc1cc(C2=C(C(=O)O)N(c3ccccc3C(F)(F)F)S(=O)(=O)c3ccccc32)cc2c1OCO2`: 38.6 µM (active).
Take `CCCCCCCC(=O)OC`: the call was inactive.
For the compound `O=C(NS(=O)(=O)/C=C/c1cccs1)c1ccc(F)cc1Br`, the compound was called inactive.
`CCCCC(CC)COC(=O)CCCCCCCC(=O)OCC(CC)CCCC` (centres undefined): the call was inactive.
On to `S=c1[nH]c2ccccc2s1`, for which the AC50 was 19.8 µM (active).
For the compound `CC(C)c1cccc(C(C)C)c1NC(=O)NS(=O)(=O)c1cc(C(C)(C)O)co1`, the outcome was inactive.
On the same count and under the same terms, next, `O=C(O)c1cccnc1`: “inactive”; `NC(=Nc1ccccc1)Nc1ccccc1`: “inactive”; `CC(=O)[C@@]1(O)CC[C@H]2[C@@H]3CCC4=CC(=O)CC[C@]4(C)[C@H]3CC[C@@]21C`: “inactive”.
`Oc1ccc(O)cc1`: the AC50 was 48.3 µM (active).
Turning to `O=Cc1ccccc1C=O`, the call was inactive.
The same measure, in the same setting: next, `COC(=O)CCCC(=O)OC`: “inactive”.
On to `O=C(O)CN(CC(=O)O)CC(=O)O`, for which the outcome was inactive.
In the case of `C=CCc1ccc(OC)c(OC)c1`, the outcome was inactive.
In the case of `O=[Si]=O`, the result was inactive.
The same measure, in the same setting: the same measure for `Cc1cn([C@H]2C=C[C@@H](CO)O2)c(=O)[nH]c1=O`: “inactive”.
On to `CCCCc1nc2cccnc2n1Cc1ccc(-c2ccccc2-c2nnn[nH]2)cc1`, for which the compound was called inactive.
Still for that read-out and setting: the same measure for `O=C1O[C@H]([C@H](O)CO)C(O)=C1O`: “inactive”.

Test system in the next test: not listed separately
As to the kind of experiment: ATG_AP_2_CIS: Attagene CIS-FACTORIAL HepG2 Assay for human Activator Protein 2 (AP-2) (AID 2282932). The conditions noted are these: HepG2 AP-2 cis-reporter, Attagene transcription factor profiling; actives raise or lower the signal. The procedure, abridged: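 Endogenous transcription factor activity is reported through transfected multiplex reporter constructs in HepG2, after 24 h of compound exposure. Transcripts were quantified by RT-PCR and capillary electrophoresis of fluorescent fragments. Bidirectional fit against DMSO.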
In the case of `Cc1cc(Cc2ccc(N)c(C)c2)ccc1N`, the compound was called inactive.
`O=C1OC(c2ccc(O)cc2)(c2ccc(O)cc2)c2ccccc21`: the AC50 is 48.1 µM (active).
As to `CC(C)(C)c1ccccc1`, the outcome was inactive.
Same read-out and setting: next, `CC(=O)CC(c1ccccc1)c1c(O)c2ccccc2oc1=O` (centres undefined): “inactive”; `CC(C)(O)c1ccc(CNC(=O)c2cccnc2Oc2ccc(F)cc2)cc1`: “inactive”; `Oc1ccccc1O`: “inactive”.
In the case of `CCCCC(CC)COC(=O)CCCCCCCC(=O)OCC(CC)CCCC` (centres undefined), the result was inactive.
Still for that read-out and setting: the same measure for `S=c1[nH]c2ccccc2s1`: “inactive”.
Same read-out and setting: next, `CC(C)c1cccc(C(C)C)c1NC(=O)NS(=O)(=O)c1cc(C(C)(C)O)co1`: “inactive”; `O=C(O)c1cccnc1`: “inactive”.
The same measure, in the same setting: the same measure for `CC(=O)[C@@]1(O)CC[C@H]2[C@@H]3CCC4=CC(=O)CC[C@]4(C)[C@H]3CC[C@@]21C`: “inactive”.
Take `COC(=O)CCCC(=O)OC`: the outcome was inactive.
On to `O=C(O)CN(CC(=O)O)CC(=O)O`, for which the call was inactive.
Regarding `O=[Si]=O`, the compound was called inactive.
